Inconclusive results are not listed. Activity calls are given as the source filed them. Calls come from the whole dose curve; as a rule, active = well fitted curve in the direction sought with a large enough effect; inconclusive = small, poorly fitted or top-dose-only effect, or another doubt; inactive = no such curve, though single readings can be large; an effect the other way counts as inactive or inconclusive.

A short description of assay [1]: qHTS of pediatric cancer cell lines to identify multiple opportunities for drug repurposing: Primary screen for TC32 cells (AID 1347089). Note: nearly all actives have a fitted effect of over 60% in size. Note: potency is the fitted concentration of half-maximal effect. A digest of the protocol:
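qHTS, TC32, 48 h drug treatment, CellTiter-Glo luminescence as a proxy for metabolically active cells; primary top concentration 46 µM (MIPE 11-pt, NPC 8-pt); confirmatory 11-pt.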
Background: qHTS replaces the single test concentration by a dilution series.

The nature of assay [2]: qHTS of pediatric cancer cell lines to identify multiple opportunities for drug repurposing: Primary screen for DAOY cells (AID 1347090). Note: nearly all actives have a fitted effect of over 55% in size. Note: potency is the fitted concentration of half-maximal effect. In a few lines:
(§1)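 Cell viability, CellTiter-Glo luminescence; 500-1,000 cells/well, 8- or 11-point titration, 48 h compound exposure at 37 degrees C, 5% CO2. Controls: DMSO neutral, bortezomib 2.3 µM final as positive.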

Assay [3] is described as follows: qHTS of pediatric cancer cell lines to identify multiple opportunities for drug repurposing: Primary screen for SJ-GBM2 cells (AID 1347091). Note: potency is the fitted concentration of half-maximal effect. In a few lines: as §1
Assay [4] in a line: qHTS of pediatric cancer cell lines to identify multiple opportunities for drug repurposing: Primary screen for A673 cells (AID 1347092). Note: nearly all actives have a fitted effect of over 45% in size. Note: potency is the fitted concentration of half-maximal effect. A digest of the protocol:
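Luminescence from CellTiter-Glo, taken after 15 min at room temperature, served as the proxy for metabolically active cells following 48 h treatment. Both potency and efficacy were taken from curves fitted to the titration data.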

Assay [5] is described as follows: qHTS of pediatric cancer cell lines to identify multiple opportunities for drug repurposing: Primary screen for SK-N-MC cells (AID 1347093). Note: potency is the fitted concentration of half-maximal effect. In a few lines:
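Metabolically active cells were quantified by ATP-dependent luminescence (CellTiter-Glo, 15 min at room temperature) following 48 h treatment. Cells had been plated at 500-1,000 per well and settled for 5 h beforehand.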

A short description of assay [6]: qHTS of pediatric cancer cell lines to identify multiple opportunities for drug repurposing: Primary screen for BT-37 cells (AID 1347094). Note: potency is the fitted concentration of half-maximal effect. A digest of the protocol: (§2)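 Luminescence from CellTiter-Glo served as readout of metabolically active cells after 48 h compound exposure. Titrations: MIPE 11-point, from 0.78 nM; NPC 8-point, from 0.59 nM (final). Concentration-response curves came straight from the primary screen.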

Assay [7] can be described thus: qHTS of pediatric cancer cell lines to identify multiple opportunities for drug repurposing: Primary screen for NB-EBc1 cells (AID 1347095). Note: potency is the fitted concentration of half-maximal effect. In a few lines:
as §2

Assay [8] in a line: qHTS of pediatric cancer cell lines to identify multiple opportunities for drug repurposing: Primary screen for Saos-2 cells (AID 1347097). Note: nearly all actives have a fitted effect of over 40% in size. Note: potency is the fitted concentration of half-maximal effect. In a few lines:
as §2

A short description of assay [9]: qHTS of pediatric cancer cell lines to identify multiple opportunities for drug repurposing: Primary screen for SK-N-SH cells (AID 1347098). Note: nearly all actives have a fitted effect of over 65% in size. Note: potency is the fitted concentration of half-maximal effect. In a few lines: (§3)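 Cells (500-1,000/well) rested 5 h, then received compounds for 48 h; metabolically active cells were measured by CellTiter-Glo luminescence. Final concentrations spanned up to 46 µM (MIPE, 11-point) or 0.59 nM-46 µM (NPC, 8-point) in primary screens, 11-point in follow-ups.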

A short description of assay [10]: qHTS of pediatric cancer cell lines to identify multiple opportunities for drug repurposing: Primary screen for BT-12 cells (AID 1347101). Note: nearly all actives have a fitted effect of over 25% in size. Note: potency is the fitted concentration of half-maximal effect. In a few lines:
as §3

A short description of assay [11]: qHTS of pediatric cancer cell lines to identify multiple opportunities for drug repurposing: Primary screen for Rh18 cells (AID 1347102). Note: nearly all actives have a fitted effect of over 65% in size. Note: potency is the fitted concentration of half-maximal effect. A digest of the protocol: as §3
Assay [12] can be described thus: qHTS of pediatric cancer cell lines to identify multiple opportunities for drug repurposing: Primary screen for OHS-50 cells (AID 1347103). Note: nearly all actives have a fitted effect of over 40% in size. Note: potency is the fitted concentration of half-maximal effect. In a few lines:
as §3

Assay [13] can be described thus: qHTS of pediatric cancer cell lines to identify multiple opportunities for drug repurposing: Primary screen for RD cells (AID 1347104). Note: nearly all actives have a fitted effect of over 55% in size. Note: potency is the fitted concentration of half-maximal effect. A digest of the protocol: as §2
The nature of assay [14]: qHTS of pediatric cancer cell lines to identify multiple opportunities for drug repurposing: Primary screen for U-2 OS cells (AID 1347096). Note: nearly all actives have a fitted effect of over 50% in size. In a few lines: as §3
A short description of assay [15]: qHTS of pediatric cancer cell lines to identify multiple opportunities for drug repurposing: Primary screen for NB1643 cells (AID 1347099). Note: nearly all actives have a fitted effect of over 50% in size. Note: potency is the fitted concentration of half-maximal effect. A digest of the protocol: as §2
The nature of assay [16]: qHTS of pediatric cancer cell lines to identify multiple opportunities for drug repurposing: Primary screen for LAN-5 cells (AID 1347100). Note: potency is the fitted concentration of half-maximal effect. A digest of the protocol: as §3

In the case of `Nc1nc(Nc2ccc(S(N)(=O)=O)cc2)nn1C(=O)c1c(F)cccc1F`, the Potency was 14.7 µM (active) in [1]; 11.8 µM (active) in assay [2]; 3.72 µM (active) in assay [3]; 2960 nM (active) in assay [4]; 3320 nM (active) in assay [5]; 15.3 µM (active) in assay [6]. Also, the Potency was 5.26 µM (active) in assay [7]; 13.2 µM (active) in assay [8]; 8.57 µM (active) in assay [9]; 13.7 µM (active) in assay [10]; 9.68 µM (active) in [12]; 11.8 µM (active) in assay [13]. Further, the Potency result in [11] was “inactive”.

Consider `O=C(c1cncc(Br)c1)N1CCC(N2CCCC2)CC1`, for which the Potency entry in assay [1], in assay [2], in assay [3], in assay [4], in [5] and in assay [6] was “inactive” in each case. The Potency entry in assay [14], in assay [8], in [9], in [15], in assay [16] and in assay [10] was “inactive” in each case. Besides, the Potency entry in [12] and in [13] was “inactive” each time.

For `CC(C)(O)c1cc2nc(-c3cnc(N)nc3)nc(N3CCOCC3)c2s1`, the Potency in [1] is 0.466 µM (active); in assay [2] it was 0.148 µM (active); in assay [3] it was 0.235 µM (active); in assay [4], 372 nM (active); in [5] it was 11.8 nM (active); in assay [6] it was 0.769 µM (active). The Potency in assay [7] is 0.0935 µM (active); in assay [8], 0.235 µM (active); in assay [9], 8.57 µM (active); in assay [15] it was 187 nM (active); in assay [16], 0.372 µM (active); in assay [11], 0.372 µM (active). Also, the Potency in assay [12] was 0.0306 µM (active); in [13], 0.209 µM (active).

Turning to `Cc1c(C)n(Cc2ccc(-c3ccccc3C(=O)O)cc2)c2ccc(C(=O)N[C@@H](C)c3ccc([N+](=O)[O-])cc3)cc12`, the Potency entry in assay [1], in assay [14] and in [11] was “inactive” in each case. Besides, the Potency in assay [2] is 0.0296 µM (active); in assay [3], 23.5 µM (active); in assay [4], 148 nM (active); in assay [5] it was 18.7 nM (active); in assay [6], 0.968 µM (active); in [9], 3.04 µM (active). The Potency was 187 nM (active) in assay [15], 0.769 µM (active) in assay [10], 2.73 µM (active) in assay [12] and 1.66 µM (active) in assay [13].

With `Cc1[nH]nc2ccc(-c3cncc(OC[C@@H](N)Cc4ccccc4)c3)cc12`, the Potency in assay [1] was 4.66 µM (active); in [2] it was 2.96 µM (active); in [3], 0.743 µM (active); in assay [4], 235 nM (active); in assay [5], 526 nM (active); in assay [6], 1.22 µM (active). Besides, the Potency in assay [7] was 0.469 µM (active); in assay [8], 2.96 µM (active); in assay [9], 1.52 µM (active); in assay [15] it was 935 nM (active); in assay [10] it was 1.72 µM (active); in assay [11], 3.32 µM (active). The Potency in assay [13] is 3.32 µM (active).

Take `CC(C)(C)OC(=O)Nc1ccc(-c2cc(C(=O)NCCCCCCC(=O)NO)no2)cc1`: the Potency in assay [1] was 9.3 µM (active); in assay [2], 4.69 µM (active); in assay [3] it was 1.48 µM (active); in assay [4], 2960 nM (active); in assay [5], 833 nM (active); in [6] it was 5.44 µM (active). Further, the Potency in assay [7] is 1.18 µM (active); in assay [8], 2.35 µM (active); in [9], 6.81 µM (active); in assay [15], 1180 nM (active); in assay [16], 1.66 µM (active); in assay [10], 17.2 µM (active). In addition, the Potency is 2.35 µM (active) in assay [11], 4.32 µM (active) in assay [12] and 5.26 µM (active) in assay [13].

As for `CN(c1ncccc1CNc1nc(Nc2ccc3c(c2)CC(=O)N3)ncc1C(F)(F)F)S(C)(=O)=O`, the Potency is 13.1 µM (active) in assay [1]; 18.7 µM (active) in [2]; 3.32 µM (active) in [3]; 4690 nM (active) in assay [4]; 2960 nM (active) in assay [5]; 9.68 µM (active) in assay [6]. Besides, the Potency in [7] was 4.69 µM (active); in assay [8], 6.62 µM (active); in assay [9] it was 24.1 µM (active); in assay [15], 2350 nM (active); in assay [10], 10.9 µM (active); in assay [12] it was 5.44 µM (active). Moreover, the Potency in assay [13] was 10.5 µM (active). Besides, in [11], the Potency entry was “inactive”.

For the molecule `O=c1[nH]nc(Sc2ncc([N+](=O)[O-])s2)n1-c1ccc2c(c1)OCCO2`, the Potency entry in assay [1] was “inactive”. The Potency is 9.35 µM (active) in assay [2]; 9.35 µM (active) in [3]; 3720 nM (active) in [4]; 9350 nM (active) in assay [5]; 21.7 µM (active) in assay [6]; 2.64 µM (active) in [7]. The Potency in assay [8] is 10.5 µM (active); in [9], 12.1 µM (active); in [15], 4690 nM (active); in [16] it was 8.33 µM (active); in assay [10] it was 17.2 µM (active); in [11], 9.35 µM (active). In addition, the Potency in [12] is 9.68 µM (active); in assay [13], 13.2 µM (active).

In the case of `CCc1c2c(nc3ccc(O)cc13)-c1cc3c(c(=O)n1C2)COC(=O)[C@]3(O)CC`, the Potency in assay [1] is 0.0083 µM (active); in assay [2], 0.0296 µM (active); in assay [3], 0.0066 µM (active); in assay [4], 7.4 nM (active); in assay [5] it was 2.1 nM (active); in [6] it was 0.0086 µM (active). The Potency was 0.0187 µM (active) in [8]; 0.152 µM (active) in assay [9]; 23.5 nM (active) in assay [15]; 0.001 µM (active) in assay [16]; 0.193 µM (active) in [10]; 0.105 µM (active) in [11]. Further, the Potency in [12] is 0.0086 µM (active); in [13], 0.372 µM (active). The Potency result in assay [14] is “inactive”.

On to `Cc1nc2cnc3ccc(C#Cc4cccnc4)cc3c2n1-c1ccc(C(C)(C)C#N)cc1`, for which the Potency in assay [1] is 0.33 µM (active); in assay [2] it was 0.118 µM (active); in [3] it was 0.332 µM (active); in [4], 9.3 nM (active); in [5], 46.9 nM (active); in assay [6], 0.217 µM (active). In addition, the Potency in [7] is 0.833 µM (active); in [8], 0.235 µM (active); in assay [9] it was 0.0681 µM (active); in assay [15], 3320 nM (active); in [16], 5.9 µM (active); in assay [11], 1.18 µM (active). For the same molecule, the results for the Potency in [12] and in assay [13] were 0.0968 µM (active) and 0.0833 µM (active), respectively.

These data come from PubChem BioAssay (NCATS).
